In PubChem BioAssay (NCI) one finds growth data, which are given here for seven compounds.

Test systems include HCT-15 colon; HT29 colon; SNB-75 CNS; SNB-19 CNS; U251 CNS; PC-3 prostate; SK-MEL-5 melanoma; UACC-62 melanoma; LOX IMVI melanoma; SK-MEL-28 melanoma; SK-MEL-2 melanoma; EKVX NSCLC; SN12C renal; UO-31 renal; TK-10 renal; ACHN renal; CAKI-1 renal; A498 renal; CCRF-CEM leukemia; MOLT-4 leukemia.
Test in all cases: NCI-60 one-dose screen, 48 h (100 = growth as untreated, 0 = no growth, -100 = all killed)
What all share (settings): 10 µM unless noted

This is part of a sample that, as a whole, favours compounds with a hit. Of some 83,000 tested, about 20% had one in any assay.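 96-well plates, one dose, 48 hours. Percent growth reported; active if below 10.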 A number with no mark means an inactive call. The source made the active and inactive calls.

Take `O=C(CCn1c[n+](CC(=O)c2ccc(F)cc2)c2ccccc21)Nc1cccc2cccnc12`: the growth was 106% in the assay on HCT-15 colon; 58.6% in the assay with HT29 colon; 75.6% in the assay on SNB-75 CNS; 71.1% with SNB-19 CNS; 79.3% in the assay on U251 CNS; 63.4% in the assay on PC-3 prostate. Also, the growth is 33.4% in the assay with SK-MEL-5 melanoma; 55.7% in the assay on UACC-62 melanoma; 84.6% in the assay on LOX IMVI melanoma; 60.1% with SK-MEL-28 melanoma; 81.7% with SK-MEL-2 melanoma; 89.5% with EKVX NSCLC. The growth was 94% with SN12C renal; 88.9% in the assay on UO-31 renal; 107% with TK-10 renal; 95.7% in the assay with ACHN renal; 99.9% in the assay on CAKI-1 renal; 130% with A498 renal. The growth in the assay with CCRF-CEM leukemia was 68.3%; in the assay on MOLT-4 leukemia, 65.2%.

On to `CN1CCN(Cc2ccc(NC(=O)c3cncc(C#Cc4cnc5ccc(NCCCO)nn45)c3)cc2C(F)(F)F)CC1`, for which the growth with HCT-15 colon was 1.94% (active); in the assay with HT29 colon it was -2.42% (active); with SNB-75 CNS it was -70.8% (active); in the assay with SNB-19 CNS, -0.64% (active); in the assay on U251 CNS, -68% (active); in the assay with PC-3 prostate, -19.2% (active). Besides, the growth in the assay on SK-MEL-5 melanoma is -87% (active); in the assay on UACC-62 melanoma it was -14.1% (active); in the assay on LOX IMVI melanoma it was -86.3% (active); with SK-MEL-28 melanoma, -21% (active); with SK-MEL-2 melanoma, -90.8% (active); in the assay with EKVX NSCLC it was -3.09% (active). Besides, the growth in the assay with SN12C renal is 15.6%; in the assay on UO-31 renal, -1.42% (active); in the assay on TK-10 renal it was -28.7% (active); in the assay on ACHN renal it was 3.14% (active); in the assay on CAKI-1 renal, -1.99% (active); in the assay on A498 renal, -98.8% (active). The values for the growth in the assay on CCRF-CEM leukemia and in the assay on MOLT-4 leukemia were 6.66% (active) and 8.92% (active), respectively.

Turning to `NC(N)=Nc1ccc(Oc2cccc(Nc3ccc(Cl)c(C(F)(F)F)c3)c2)cn1`, the growth in the assay on HCT-15 colon was -63.5% (active); in the assay on HT29 colon it was -39.2% (active); in the assay with SNB-75 CNS, 20.3%; in the assay with SNB-19 CNS it was -77% (active); in the assay on U251 CNS, -82.2% (active); in the assay on PC-3 prostate, -89.4% (active). For the same compound, the growth is 26.7% in the assay on SK-MEL-5 melanoma; -78.3% (active) in the assay on UACC-62 melanoma; -83.8% (active) in the assay on LOX IMVI melanoma; -28.6% (active) in the assay with SK-MEL-28 melanoma; -17.7% (active) with SK-MEL-2 melanoma; -58.5% (active) in the assay on EKVX NSCLC. Besides, the growth was -84.4% (active) in the assay with SN12C renal; 43.3% in the assay on UO-31 renal; 23.2% in the assay on TK-10 renal; 3.16% (active) in the assay with ACHN renal; -6.78% (active) in the assay on CAKI-1 renal; -7.17% (active) in the assay with A498 renal. The values for the growth with CCRF-CEM leukemia and in the assay on MOLT-4 leukemia were -7% (active) and -39% (active), respectively.

As to `CN1CCN(Cc2ccc(NC(=O)c3cncc(C#Cc4cnc5ccc(N6CCN(C)CC6)nn45)c3)cc2C(F)(F)F)CC1`, the growth was -57% (active) with HCT-15 colon; -41.6% (active) with HT29 colon; -68.9% (active) with SNB-75 CNS; -29.3% (active) in the assay with SNB-19 CNS; -96.7% (active) with U251 CNS; -18.6% (active) with PC-3 prostate. The growth was 90.5% with SK-MEL-5 melanoma; 92.2% in the assay with UACC-62 melanoma; -93.1% (active) in the assay with LOX IMVI melanoma; 82% in the assay on SK-MEL-28 melanoma; 56.4% with SK-MEL-2 melanoma; -84.9% (active) with EKVX NSCLC. In addition, the growth in the assay on SN12C renal was 15.7%; in the assay on UO-31 renal, 20.1%; with TK-10 renal it was 59%; in the assay on ACHN renal, -98.1% (active); in the assay with CAKI-1 renal, -95.3% (active); with A498 renal, 43.7%. Further, the growth in the assay on CCRF-CEM leukemia was -2.14% (active); in the assay on MOLT-4 leukemia, -26.2% (active).

For the compound `N#Cc1cccc(CN2CCc3ncn(Cc4ccc(Cl)cc4)c(=O)c3C2)c1`, the growth in the assay on HCT-15 colon is 13.5%; in the assay with HT29 colon, 28.3%; with SNB-75 CNS, 33.2%; in the assay on SNB-19 CNS it was 19.7%; in the assay with U251 CNS it was 23.1%; with PC-3 prostate, 18.5%. For the same compound, the growth was 3.19% (active) in the assay with SK-MEL-5 melanoma; 20.6% in the assay on UACC-62 melanoma; 35.3% with LOX IMVI melanoma; 36.9% with SK-MEL-28 melanoma; 28.6% in the assay on SK-MEL-2 melanoma; 23.7% in the assay with EKVX NSCLC. Moreover, the growth was 15.9% in the assay with SN12C renal; 26% in the assay on UO-31 renal; 38.1% in the assay with TK-10 renal; 29.8% with ACHN renal; 10.7% with CAKI-1 renal; 4.83% (active) in the assay on A498 renal. Further, the growth in the assay on CCRF-CEM leukemia was 35.9%; in the assay with MOLT-4 leukemia, 43.3%.

On to `N#Cc1cccc(NC(=O)c2cc(-c3ccc(F)cc3F)ccc2O)c1`, for which the growth is 6.97% (active) in the assay with HCT-15 colon; 94.9% with HT29 colon; 3.99% (active) with SNB-75 CNS; 11.4% with SNB-19 CNS; 10.9% in the assay on U251 CNS; 9.28% (active) in the assay with PC-3 prostate. For the same compound, the growth with SK-MEL-5 melanoma is -74.3% (active); with UACC-62 melanoma, -12.9% (active); in the assay with LOX IMVI melanoma it was 1.22% (active); with SK-MEL-28 melanoma, 25%; with SK-MEL-2 melanoma, 0.79% (active); in the assay with EKVX NSCLC it was 10.3%. Also, the growth in the assay with SN12C renal was 4.45% (active); in the assay on UO-31 renal, -14.2% (active); in the assay with TK-10 renal it was 19.3%; in the assay with ACHN renal it was 5.79% (active); in the assay with CAKI-1 renal it was -16.7% (active); in the assay with A498 renal, -33.1% (active). Besides, the growth in the assay on CCRF-CEM leukemia is 20.1%; with MOLT-4 leukemia, 6.28% (active).

Consider `C#CCOc1ccc(/C=N\Nc2nc(-c3ccc(C)cc3)cs2)cc1OC`, for which the growth was 86.1% in the assay on HCT-15 colon; 88.2% with HT29 colon; 114% in the assay with SNB-75 CNS; 95.2% in the assay on SNB-19 CNS; 89.3% in the assay on U251 CNS; 69.6% with PC-3 prostate. For the same compound, the growth in the assay on SK-MEL-5 melanoma is 71.6%; in the assay with UACC-62 melanoma, 74.7%; in the assay on LOX IMVI melanoma, 93.7%; in the assay on SK-MEL-28 melanoma, 89.9%; in the assay with SK-MEL-2 melanoma, 96.1%; with EKVX NSCLC, 65.3%. Besides, the growth with SN12C renal was 89.2%; in the assay on UO-31 renal, 78.3%; in the assay with TK-10 renal, 166%; with ACHN renal it was 103%; in the assay with CAKI-1 renal, 115%; in the assay with A498 renal, 81.2%. Further, the growth in the assay on CCRF-CEM leukemia is 90.4%; with MOLT-4 leukemia, 79.5%.
